Results filed as inconclusive are left out. The source made the active and inactive calls. How the source made its calls, unless noted: active means hit-call score of the fitted dose curve at least 0.9, where 1 is the maximum; inactive means score below 0.9.
How the values were obtained:
[1] = CCTE_Deisenroth_5AR_NBTE_acceptor: CCTE's 5alpha-reductase NanoBRET Target Engagement Assay - Autofluorescence Screen, Deisenroth Lab (AID 2284321); details: actives raise or lower the signal;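 further: compound fluorescence in the acceptor channel under 460 nm excitation flags autofluorescence artifacts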
Summary of the method: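 Autofluorescence check: ToxCast chemicals, nominal 100 uM, excitation 460 nm, n=3 runs. Acceptor fluorescence endpoint, bidirectional fit relative to DMSO. Parent assay in HEK293T, 5 h post-dose.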

SRD5A2 (gene 6716) = experiment: CCTE_Deisenroth_5AR_NBTE_ratio: CCTE's 5alpha-reductase NanoBRET Target Engagement Assay - Ratio, Deisenroth Lab (AID 2284322); details: actives raise or lower the signal
Summary of the method: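 HEK293T cells transiently expressing an SRD5A2-NanoLuc fusion (20 h post-transfection) were exposed to test chemical (10 nM - 29.9 uM, 8 points) for 3 h, then testosterone tracer for a further 2 h. Acceptor/donor BRET ratio was fitted bidirectionally against DMSO baseline.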

[2] = IUF_NPC4_neurite_area_120hr: Leibniz Research Institute for Environmental Medicine (IUF) 120-hour Neuronal Morphology Assay for Neurite Area (NPC4) (AID 2284305; active means hit-call score of the fitted dose curve at least 0.9, where 1 is the maximum)
Summary of the method: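 hNPC spheres on PDL/laminin, N2 medium, 37C/5% CO2; dosed day 0, half-medium refresh day 3; fixed 120 h; TUBB3/Hoechst ICC, high-content imaging; neurite area = mean pixels per neuron (nuclei excluded); DMSO baseline, max 0.1%.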

[3] = IUF_NPC2-5_cytotoxicity_72hr: Cytotoxicity Assessment at 72 hours in the Leibniz Research Institute for Environmental Medicine (IUF) Neural Progenitor Cell Migration and Differentiation Assay for Cytotoxicity (NPC2-5) (AID 2284306; active means hit-call score of the fitted dose curve at least 0.9, where 1 is the maximum;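 further: LDH release into supernatant measured by resorufin fluorescence marking membrane damage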)
Summary of the method: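 hNPC spheres (0.3 mm), PDL/laminin, DMEM/F12 3:1 + 1% N2; cpd from d0, 7 concs + SC, DMSO max 0.1%; half-medium refresh d3. Readout: supernatant LDH via resorufin fluorescence (RFU), 72 h; gain-of-signal fit.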

[4] = IUF_NPC2-5_cytotoxicity_120hr: Cytotoxicity Assessment at 120 hours in the Leibniz Research Institute for Environmental Medicine (IUF) Neural Progenitor Cell Migration and Differentiation Assay (NPC2-5) (AID 2284307; active means hit-call score of the fitted dose curve at least 0.9, where 1 is the maximum)
Summary of the method: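 hNPC spheres on PDL/laminin, N2 medium, 37C; 7 concs + solvent control, DMSO ≤0.1%; 5-day exposure, half medium changed day 3. LDH in supernatant at 120 h, resazurin→resorufin fluorescence, gain-of-signal.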

[5] = IUF_NPC2-5_cell_number_120hr: Cell Number Assessment at 120 hours in the Leibniz Research Institute for Environmental Medicine (IUF) Neural Progenitor Cell Migration and Differentiation Assay (NPC2-5) (AID 2284308);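 further: count of Hoechst-stained nuclei in migration zone around plated human neural progenitor spheres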
Summary of the method: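 Hoechst-stained nuclei within the migration area were counted by automated high content imaging after 120 h. Single hNPC spheres differentiated on poly-D-lysine/laminin in DMEM/F12 (3:1) with 1% N2, compound present throughout, DMSO ≤0.1%.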

[6] = IUF_NPC2-5_viability_120hr: Viability Assessment at 120 hours in the Leibniz Research Institute for Environmental Medicine (IUF) Neural Progenitor Cell Migration and Differentiation Assay (NPC2-5) (AID 2284312)
Summary of the method: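 Human fetal neural progenitor spheres (0.3 mm) plated on poly-D-lysine/laminin in N2 differentiation medium, exposed 120 h with half-medium refresh at day 3. Viability by alamar blue resazurin fluorescence; 7 concentrations, DMSO max 0.1%.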

[7] = CCTE_Mundy_HCI_iCellGluta_NOG_NeuriteLength: CCTE's Neurite Outgrowth Assay in iCellGluta cells for Neurite Length, Mundy Lab (AID 2284318; active means hit-call score of the fitted dose curve at least 0.9, where 1 is the maximum)
Summary of the method: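 Automated high-content imaging of betaIII-tubulin (Alexa Fluor-488) and Hoechst-stained cells gave neurite length, normalized to the DMSO baseline.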

[8] = IUF_NPC1_cytotoxicity_72hr: Cytotoxicity Assessment at 72 hours in the Leibniz Research Institute for Environmental Medicine (IUF) Neural Progenitor Cell Proliferation Assay (NPC1) (AID 2284332; active means hit-call score of the fitted dose curve at least 0.9, where 1 is the maximum;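 further: rising LDH signal means more cytotoxicity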)
Summary of the method: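 Cytotoxicity by LDH membrane-integrity assay on medium supernatants, fluorescence via resazurin reduction, after 3-day single exposure of primary hNPC spheres at 37C, pH 7.2-7.6 with growth factors. Fitted upward against baseline.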

IYD (gene 389434) = experiment: CCTE_GLTED_hIYD: CCTE's human Iodotyrosine Deiodinase (xIYD) Inhibition Assay, Great Lakes Toxicology and Ecology Division (GLTED) Lab (AID 2284317; active means hit-call score of the fitted dose curve at least 0.9, where 1 is the maximum;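 further: cell-free human IYD enzyme made in baculovirus insect cells; iodide freed from monoiodotyrosine measured by cerium arsenite color change at 420 nm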)
Summary of the method: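 In the IYD assay, iodide released from MIT by insect-cell-expressed human enzyme was quantified after 3 h via Sandell-Kolthoff rate at 420 nm, with plate-wise normalization to MNT and solvent controls.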

[9] = TAMU_PeakParms_SingleDonor1434_Asystole: Texas A&M University (TAMU) 1.5-hr Human Induced Pluripotent Stem Cell (iPSC)-derived Cardiomyocytes Calcium (Ca+2) Flux Assay for Cardiotoxicity: Asystole (quiescence of beating) (AID 2284328; active means hit-call score of the fitted dose curve at least 0.9, where 1 is the maximum)
Summary of the method: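 Donor 1434 iPSC-cardiomyocytes exposed 90 min at 37C, 5% CO2, to 0.2, 1, 10 and 100 uM in 0.5% DMSO. Ca2+ dye fluorescence gave average peak frequency; POD is EC95, a 95% beat-rate drop versus controls.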

[10] = system: Brachyury (BRA) Protein Expression, Deisenroth Lab, TBXT (gene 6862); experiment: CCTE_Deisenroth_DEVTOX-GLR_legacy_Bra: (Legacy) CCTE's DevTox GLR-Endo Assay Evaluation of Brachyury (BRA) Protein Expression, Deisenroth Lab (AID 2284329)
Summary of the method: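 Readout: percent Bra+ cells by high-content fluorescence imaging, Bra+ meaning mean intensity 5x BMAD over pluripotent control median. RUES2-GLR cells dosed twice over 48 h differentiation; DMSO-control median subtracted before concentration-response fitting.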

[11] = CCTE_Deisenroth_DEVTOX-GLR_legacy_CellCount: (Legacy) Viability Assessment in CCTE's DevTox GLR-Endo Assay, Deisenroth Lab (AID 2284331); details: actives raise or lower the signal
Summary of the method: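 Nuclei count by fluorescence high-content imaging (5 fields/well) after 48 h differentiation of RUES2-GLR cells. Two exposures, 24 h apart; 1 nM - 200 uM series; n=4. Bidirectional fit vs DMSO.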

[12] = VALA_TUBHUV_Agonist_CellCount: Viability Assessment in the VALA Sciences human Umbilical Vein Endothelial Tubule Formation (TUBHUV) Agonism Assay (AID 2284309; active means hit-call score of the fitted dose curve at least 0.9, where 1 is the maximum)
Summary of the method: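 Viability endpoint by fluorescent imaging of fixed nuclear/CD31-stained HUVEC–HDF co-cultures. Readout is cell count, fitted upward against 0.1% DMSO. Compound exposure was 72 h in 10 ng/ml VEGF, after 3-day co-culture priming.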

[13] = VALA_TUBIPS_Antagonist_TubuleLength: VALA Sciences human iPS-derived Endothelial Tubule Formation (TUBIPS) Antagonist Assay (AID 2284313; active means hit-call score of the fitted dose curve at least 0.9, where 1 is the maximum)
Summary of the method: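 Tubule length was quantified by high-content imaging of CD31- and nuclear-stained cells, with 0.1% DMSO as neutral and 100 uM suramin as inhibition control. Compounds were applied for 3 days, in 10 ng/ml VEGF, to cultures pre-grown 3 days.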

[14] = VALA_MIGHUV2_CellCount: Viability Assessment in the VALA Sciences human Umbilical Vein Endothelial Cell Migration (MIGHUV) Assay, Area of Scratch Wound after Recovery (AID 2284314; active means hit-call score of the fitted dose curve at least 0.9, where 1 is the maximum)
Summary of the method: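 Viability read-out: Hoechst-stained nuclei counted by fluorescence imaging after a 24 h recovery period in fixed, scratched HUVEC plates. Compound was dosed within 30 min of scratching at six concentrations (triplicate); DMSO at 0.1 % served as baseline.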

[15] = VALA_MIGHUV2_Bcatenin: VALA Sciences human Umbilical Vein Endothelial Cell Migration (MIGHUV) Assay, Nuclear Translocation of beta-Catenin after Recovery (AID 2284315; active means hit-call score of the fitted dose curve at least 0.9, where 1 is the maximum)
Summary of the method: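 Nuclear beta-catenin imaged by immunofluorescence with Hoechst counterstain in fixed HUVEC, 24 h after scratch wounding and chemical addition. Six-point concentration-response in triplicate; activity scored as signal increase over 0.1% DMSO vehicle.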

[16] = VALA_MIGHUV2_WoundArea: VALA Sciences human Umbilical Vein Endothelial Cell Migration (MIGHUV) Assay, Area of Scratch Wound after Recovery (AID 2284316; active means hit-call score of the fitted dose curve at least 0.9, where 1 is the maximum)
Summary of the method: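 Wound-area endpoint read by fluorescence imaging of Hoechst-stained nuclei after a 24 h recovery period following scratch of HUVEC monolayers (9000 cells/well). Chemicals dosed within 30 min post-scratch, triplicate 6-point series, 0.1% DMSO vehicle; Cytochalasin D positive control.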

Q: For CN1C(=O)N(c2ccccc2Br)Cc2cnc(Nc3ccc4c(c3)OCC(CO)O4)nc21 (centres undefined), which outcome [1] is on record?
A: inactive

Q: What about the outcome (SRD5A2 (gene 6716)) of the same molecule?
A: inactive

Q: With O=C1O[C@H]([C@@H](O)CO)C(O)=C1O as the molecule, how does the outcome [2] read?
A: inactive

Q: What about the outcome [3] of the same molecule?
A: inactive

Q: What about the outcome [4] of the same molecule?
A: inactive

Q: And the outcome [5]?
A: inactive

Q: And the outcome [6]?
A: inactive

Q: What about the outcome [7] of the same molecule?
A: inactive

Q: And the outcome [8]?
A: inactive

Q: Which AC50 (IYD (gene 389434)) does the source give for CCOC(=O)O[C@H](C)OC(=O)c1ccc2c(c1)cc(C(=O)NC1CCN(C(C)C)CC1)n2Cc1cc(-c2ccc(Cl)s2)on1 here?
A: 56.4 µM (active)

Q: Which outcome [9] does the source give for c1ccc2ccccc2c1 here?
A: inactive

Q: What does the source list for O=c1[nH]sc2ccccc12?
A: AC50 [1]: 82.8 µM (active); AC50 (SRD5A2 (gene 6716)): 75 µM (active)

Q: What does the source list for CN1C(=O)CC[C@H]1c1cccnc1?
A: outcome [1]: inactive; outcome (SRD5A2 (gene 6716)): inactive

Q: For O=C(O)Cc1cc(I)c(Oc2ccc(O)c(I)c2)c(I)c1, which AC50 [1] is on record?
A: 14.3 µM (active)

Q: And the AC50 (SRD5A2 (gene 6716))?
A: 77.3 µM (active)

Q: With CCCOC(=O)c1cc(O)c(O)c(O)c1 as the molecule, how does the outcome [9] read?
A: inactive

Q: Which outcome [1] does the source give for NCc1cccc(C2CCN(C(=O)c3ccc(C#Cc4ccccc4F)o3)CC2)c1 here?
A: inactive

Q: What about the outcome (SRD5A2 (gene 6716)) of the same molecule?
A: inactive

Q: For CC(C)(C)c1csc(-c2cc3cc(OCc4ccccc4CC(=O)O)ccc3o2)n1, which AC50 (IYD (gene 389434)) is on record?
A: 68.7 µM (active)

Q: What does the source list for CN(C)c1ccc(C(=C2C=CC(=[N+](C)C)C=C2)c2ccc(N(C)C)cc2)cc1?
A: outcome (IYD (gene 389434)): inactive; AC50 [1]: 4.78 µM (active); AC50 (SRD5A2 (gene 6716)): 0.593 µM (active); AC50 [9]: 0.589 µM (active)

Q: With OCCO as the molecule, how does the outcome [10] read?
A: inactive

Q: What about the outcome [11] of the same molecule?
A: inactive

Q: With CCCCCCCCCCCO as the molecule, how does the outcome [1] read?
A: inactive

Q: And the outcome (SRD5A2 (gene 6716))?
A: inactive

Q: With COc1cc(C(=O)NC2CCN(C)CC2)ccc1Nc1ncc2c(n1)N(C1CCCC1)CC(F)(F)C(=O)N2C as the molecule, how does the outcome [1] read?
A: inactive

Q: What about the outcome (SRD5A2 (gene 6716)) of the same molecule?
A: inactive

Q: Which results are given for CCCCCCCCOC(=O)c1cc(O)c(O)c(O)c1?
A: AC50 [12]: 76.4 µM (active); outcome [13]: inactive; outcome [14]: inactive; AC50 [15]: 79.9 µM (active); outcome [16]: inactive; AC50 (IYD (gene 389434)): 77 µM (active); AC50 [1]: 61.4 µM (active); AC50 (SRD5A2 (gene 6716)): 1.59 µM (active)

Q: With CCCCOC(=O)c1ccc(O)cc1 as the molecule, how does the AC50 [10] read?
A: 100 µM (active)

Q: What about the AC50 [11] of the same molecule?
A: 38.2 µM (active)

Q: Which results are given for CN(C[C@@H](CC[N+]12CCC(C3CCCCC3)(CC1)CC2)c1ccc(Cl)c(Cl)c1)C(=O)c1cc(C(F)(F)F)cc(C(F)(F)F)c1?
A: AC50 (IYD (gene 389434)): 45.2 µM (active); AC50 [1]: 16.1 µM (active); AC50 (SRD5A2 (gene 6716)): 76 µM (active)
